This is an account of results in the supplement of paper PMC13094657.

± gives the standard deviation of the averaged measurements.

The subject of assay [1] is MDA-MB-231. The assay is described as follows: cell viability relative to vehicle unstimulated control (fraction); higher = more viable cells. The following applies: pre-treatment time: 18 h then 24 h IFNg/TNF.
In assay [2] the test system is MDA-MB-231. The assay is described as follows: kynurenine production, fold change vs DMSO IFNg/TNF control; higher = more kynurenine produced (less inhibition). The following applies: pre-treatment time: 18 h then 24 h IFNg/TNF. In outline:
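After trichloroacetic acid and p-dimethylaminobenzaldehyde treatment, supernatants were read at 492 nm, with 0–100 μM standards. These came from MDA-MB-231 cells (7 × 10^4/well, 96-well plates) pre-treated 18 h with natural products in 0.1% DMSO and then exposed 24 h to IFNγ (1 U/ml) and TNF (6.25 ng/ml) at 37°C. Values for kynurenine production are fold changes over same-plate cytokine-stimulated vehicle wells, averaged over duplicate plates in the first screening round.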
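For cell viability relative to vehicle unstimulated control in this document: viability of the cells left after supernatant collection, read with Deep Blue dye added for 4 h, as absorbance at 570 nm minus 600 nm.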

Regarding `COC(=O)[C@]1(C)CC[C@]2(C)CC[C@]3(C)C4=CC=C5C(=CC(=O)C(O)=C5C)[C@]4(C)CC[C@@]3(C)[C@@H]2C1` [Pristimerin] (compound dose: 10 uM), the cell viability in the assay on MDA-MB-231 [1] was -0.0372 ± 0.0069. The kynurenine production in the assay with MDA-MB-231 [2] turned out to be 0.0819 ± 0.0029.

As for `C=C1CCC2C(/C=C(\C)C(=O)C3(OC(C)=O)CC(C)C(OC(=O)c4ccccc4)C3C1OC(C)=O)C2(C)C` (stereo not drawn) [Euphorbia factor L3] (compound dose: 10 uM), the cell viability in the assay on MDA-MB-231 [1] is 1.05 ± 0.019. Besides, the kynurenine production in the assay with MDA-MB-231 [2] turned out to be 0.89 ± 0.11.

In the case of `CC(C)=CCCC(C)(O)C1CCC2(C)C1C(O)CC1C3(C)CCC(OC4OC(CO)C(O)C(O)C4O)C(C)(C)C3CCC12C` [20(R)-Ginsenoside Rh2] (compound dose: 10 uM), the cell viability with MDA-MB-231 [1] worked out at 1.08 ± 0.052. In addition, the kynurenine production in the assay with MDA-MB-231 [2] is 0.958 ± 0.21.

Take `C=C1CC[C@H]2[C@@H](/C=C(\C)C(=O)[C@@]3(O)C[C@H](C)[C@H](O)[C@@H]3[C@@H]1O)C2(C)C` [Lathyrol] (compound dose: 10 uM): the cell viability in the assay with MDA-MB-231 [1] was found to be 1.08 ± 0.11. Besides, the kynurenine production with MDA-MB-231 [2] came to 0.849 ± 0.095.

As to `C/C=C(/C)C(=O)O[C@H]1[C@@H]2[C@H](C)C(=O)O[C@@H]2C[C@@H](C)[C@@H]2C=CC(=O)[C@]21C` [Brevilin A] (compound dose: 10 uM), in the assay with MDA-MB-231 [1], the cell viability is 0.75 ± 0.035. The kynurenine production with MDA-MB-231 [2] turned out to be 0.132 ± 0.017.

As to `COc1ccc2c(c1O)-c1c(O)c(OC)cc3c1[C@H](C2)N(C)CC3` [Corytuberine] (compound dose: 10 uM), the cell viability in the assay with MDA-MB-231 [1] was 0.829 ± 0.025. Besides, the kynurenine production in the assay on MDA-MB-231 [2] was 0.889 ± 0.11.

Turning to `CCCCCCCCCCCCCC(=O)O[C@@H]1[C@@H](C)[C@@]2(O)[C@@H](C=C(CO)C[C@]3(O)C(=O)C(C)=C[C@@H]23)[C@@H]2C(C)(C)[C@]12OC(C)=O` [Phorbol 12-Myristate 13-Acetate] (compound dose: 10 uM), the cell viability with MDA-MB-231 [1] turned out to be 1.09 ± 0.038. The kynurenine production in the assay with MDA-MB-231 [2] amounted to 1.01 ± 0.21.

In the case of `CCCCCCCCCCCCCC(=O)O[C@@H]1[C@@H](C)[C@@]2(O)[C@@H](C=C(CO)C[C@]3(O)C(=O)C(C)=C[C@@H]23)[C@@H]2C(C)(C)[C@]12OC(C)=O` [12-O-tetradecanoyl phorbol-13-acetate] (compound dose: 10 uM), the cell viability with MDA-MB-231 [1] is 1.06 ± 0.043. In addition, the kynurenine production in the assay with MDA-MB-231 [2] was 0.858 ± 0.021.

Take `COc1ccc2c3c1O[C@H]1CC(=O)C=C[C@@]31CCN(C)C2` [Galanthaminone] (compound dose: 10 uM): the cell viability in the assay with MDA-MB-231 [1] came to 0.953 ± 0.034. Also, the kynurenine production in the assay with MDA-MB-231 [2] was 0.7845 ± 0.0068.
